Test results reported in PubChem BioAssay AID1159580 (chemical genetic matrix, 2015).
“And” between values parts separate entries of the source, which are not always exact repeats. Equal entries are not always repeated. Out of some 5,500 compounds screened, about 2,000 (36%) were called active. About 18% were inconclusive and are not listed. Cut-off read from the data, not from the text of the source: active = normalized growth mostly below about 0.91 (no sharp cut-off); inconclusive = no clear call, values can overlap the other calls; inactive = mostly above about 0.92. Some of the results follow.

Assay: chemical genetic growth profiling, strain panel (AID 1159580);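 note: tested at 20 µM; growth read once vehicle control cultures reached saturation at 30 °C; 1 = growth at the plate median or of vehicle wells; lower values mean less growth of the strain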
Conditions: S. cerevisiae deletion strains, growth OD

Measured: normalized growth

N[C@@H](C(=O)O)[C@@H](O)[C@H](O)[C@H](O)CO
inactive: locus YAL013W, strain DEP1, hits give low values 1.01 | locus YAL021C, strain ccr4, hits give low values 1.01 | locus YAL026C, strain drs2, hits give low values 1.04 | locus YAL030W, strain snc1, hits give low values 1.03 | locus YBL061C, strain skt5, hits give low values 1.03 | locus YBR009C, strain hhf1, hits give low values 1.03 | locus YBR021W, strain FUR4, hits give low values 1.01 | locus YBR023C, strain chs3, hits give low values 1.04 | locus YBR171W, strain sec66, hits give low values 1.04 | locus YBR229C, strain ROT2, hits give low values 1 | locus YBR231C, strain swc5, hits give low values 1.03 | locus YBR279W, strain paf1, hits give low values 1.01 | locus YCL011C, strain gbp2, hits give low values 1.04 | locus YCL016C, strain dcc1, hits give low values 1.02 | locus YCL029C, strain bik1, hits give low values 1.02 | locus YCL061C, strain MRC1, hits give low values 1.02 | locus YCL069W, strain vba3, hits give low values 1.03 | locus YCR088W, strain abp1, hits give low values 1.02 | locus YDL005C, strain med2, hits give low values 1.03 | locus YDL035C, strain GPR1, hits give low values 1.03 | locus YDL040C, strain nat1, hits give low values 1.01 | locus YDL074C, strain BRE1, hits give low values 1.06 | locus YDL101C, strain DUN1, hits give low values 1.01 | locus YDL185W, strain tfp1, hits give low values 1.02 | locus YDL192W, strain arf1, hits give low values 1.03 | locus YDR001C, strain nth1, hits give low values 1.02 | locus YDR069C, strain doa4, hits give low values 1.02 | locus YDR101C, strain arx1, hits give low values 1.02 | locus YDR137W, strain rgp1, hits give low values 1.04 | locus YDR150W, strain NUM1, hits give low values 1.02 | locus YDR159W, strain sac3, hits give low values 1.07 | locus YDR162C, strain NBP2, hits give low values 1.01 | locus YDR195W, strain ref2 1.02 | locus YDR297W, strain sur2, hits give low values 1.03 | locus YDR318W, strain mcm21, hits give low values 1 | locus YDR334W, strain swr1, hits give low values 1.03 | locus YDR335W, strain msn5, hits give low values 1.03 | locus YDR388W, hits give low values 1.01 | locus YDR392W, strain spt3, hits give low values 1.02 | locus YDR502C, strain sam2, hits give low values 1.01 | locus YEL003W, strain gim4, hits give low values 1.03 | locus YEL037C, strain rad23, hits give low values 1.02 | locus YEL061C, strain CIN8 (second series), hits give low values 1.03 | locus YEL061C, strain CIN8, hits give low values 1.02 | locus YER015W, strain faa2, hits give low values 1.03 | locus YER016W, strain bim1, hits give low values 1.02 | locus YER110C, hits give low values 1.02 | locus YER111C, strain swi4, hits give low values 1.03 | locus YER155C, strain BEM2 (second series), hits give low values 1 | locus YER155C, strain BEM2, hits give low values 1.01 | locus YER167W, strain BCK2, hits give low values 1 | locus YFR010W, strain ubp6, hits give low values 1.04 | locus YGL078C, strain dbp3, hits give low values 1.01 | locus YGL086W, strain mad1, hits give low values 1.01 | locus YGL167C, strain pmr1, hits give low values 1.04 | locus YGL173C, strain kem1, hits give low values 1.04 | locus YGL227W, strain vid30, hits give low values 1.02 | locus YGL240W, strain doc1, hits give low values 1.02 | locus YGL248W, strain PDE1, hits give low values 1 | locus YGL253W, strain hxk2, hits give low values 1.04 | locus YGR135W, strain pre9, hits give low values 1.01 | locus YGR252W, strain gcn5, hits give low values 0.967 | locus YHR013C, strain ard1, hits give low values 1.05 | locus YHR027C, strain rpn1, hits give low values 1.04 | locus YHR030C, strain SLT2, hits give low values 1.01 and 1.05 | locus YHR079C, strain IRE1 (second series), hits give low values 1.02 | locus YHR079C, strain IRE1, hits give low values 1.03 | locus YHR094C, strain hxt1, hits give low values 1.02 | locus YHR129C, strain ARP1, hits give low values 1 | locus YHR142W, strain chs7, hits give low values 1.07 | locus YHR200W, strain rpn10, hits give low values 1.02 | locus YIL066C, strain RNR3, hits give low values 1.01 | locus YIL073C, strain SPO22, hits give low values 1.05 | locus YIL125W, strain kgd1, hits give low values 1.02 | locus YIR030C, strain dcg1, hits give low values 1.02 | locus YJL092W, strain hpr5, hits give low values 1.03 | locus YJL095W, strain BCK1 (second series), hits give low values 1.02 | locus YJL095W, strain BCK1, hits give low values 1.01 and 1.04 | locus YJL115W, strain asf1, hits give low values 1.04 | locus YJL129C, strain trk1, hits give low values 1.06 | locus YJL134W, strain LCB3, hits give low values 1.01 | locus YJL154C, strain vps35, hits give low values 1.02 | locus YJL164C, strain tpk1, hits give low values 1.03 | locus YJL166W, strain qcr8, hits give low values 1.03 | locus YJL168C, strain set2, hits give low values 1.02 | locus YJL187C, strain SWE1 (second series), hits give low values 1.01 | locus YJL187C, strain SWE1, hits give low values 1.05 | locus YJR043C, strain POL32, hits give low values 1.02
